Molecules are shown by their SMILES.

Assay [1] deals with Tyrosine-protein kinase receptor UFO (Homo sapiens) (UniProt P30530). Conditions: at 1 µM.
Assay [2] has as its target Tyrosine-protein kinase Blk (Homo sapiens) (UniProt P51451). The settings on record: at 0.1 µM.
The target is the same in assay [3]. The settings on record: at 1 µM.
The target in assay [4] is T1, Cytoplasmic tyrosine-protein kinase BMX (Homo sapiens) (UniProt P51813).
T1 sequence (whole entry): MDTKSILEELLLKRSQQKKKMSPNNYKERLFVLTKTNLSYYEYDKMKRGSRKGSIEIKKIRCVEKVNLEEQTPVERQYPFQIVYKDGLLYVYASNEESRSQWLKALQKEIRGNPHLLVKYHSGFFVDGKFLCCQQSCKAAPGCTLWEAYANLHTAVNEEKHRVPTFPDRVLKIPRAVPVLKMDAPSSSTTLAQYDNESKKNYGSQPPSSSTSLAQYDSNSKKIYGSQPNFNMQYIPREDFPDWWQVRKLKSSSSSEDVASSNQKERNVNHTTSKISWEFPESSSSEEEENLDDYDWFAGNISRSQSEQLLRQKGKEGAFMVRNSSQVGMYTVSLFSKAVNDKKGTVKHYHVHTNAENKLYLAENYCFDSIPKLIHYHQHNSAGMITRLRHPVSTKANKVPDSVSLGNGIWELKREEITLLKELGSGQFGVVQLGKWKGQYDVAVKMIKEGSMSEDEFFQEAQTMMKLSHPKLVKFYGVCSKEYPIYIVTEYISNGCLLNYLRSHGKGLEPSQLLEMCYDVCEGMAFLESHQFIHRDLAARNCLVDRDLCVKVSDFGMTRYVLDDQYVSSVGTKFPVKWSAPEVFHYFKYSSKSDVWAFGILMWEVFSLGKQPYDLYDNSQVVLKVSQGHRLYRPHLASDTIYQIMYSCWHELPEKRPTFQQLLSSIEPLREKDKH
The settings on record: at 0.1 µM.

Assay [5] addresses T1, Cytoplasmic tyrosine-protein kinase BMX (Homo sapiens). The settings on record: at 1 µM.
The target of assay [6] is Protein-tyrosine kinase 6 (Homo sapiens) (UniProt Q13882). Conditions: at 0.1 µM.
For assay [7] the target is unchanged. Conditions: at 1 µM.
The target of assay [8] is Tyrosine-protein kinase BTK (Homo sapiens) (UniProt Q06187). The settings on record: at 0.1 µM.
Assay [9] shares this target. The settings on record: at 1 µM.
Assay [10] concerns the target Tyrosine-protein kinase CSK (Homo sapiens) (UniProt P41240). Conditions: at 0.1 µM.
The target is the same in assay [11]. The settings on record: at 1 µM.
For assay [12], the target named is T2, Discoidin domain-containing receptor 2 (Homo sapiens) (UniProt Q16832).
T2 sequence (whole entry): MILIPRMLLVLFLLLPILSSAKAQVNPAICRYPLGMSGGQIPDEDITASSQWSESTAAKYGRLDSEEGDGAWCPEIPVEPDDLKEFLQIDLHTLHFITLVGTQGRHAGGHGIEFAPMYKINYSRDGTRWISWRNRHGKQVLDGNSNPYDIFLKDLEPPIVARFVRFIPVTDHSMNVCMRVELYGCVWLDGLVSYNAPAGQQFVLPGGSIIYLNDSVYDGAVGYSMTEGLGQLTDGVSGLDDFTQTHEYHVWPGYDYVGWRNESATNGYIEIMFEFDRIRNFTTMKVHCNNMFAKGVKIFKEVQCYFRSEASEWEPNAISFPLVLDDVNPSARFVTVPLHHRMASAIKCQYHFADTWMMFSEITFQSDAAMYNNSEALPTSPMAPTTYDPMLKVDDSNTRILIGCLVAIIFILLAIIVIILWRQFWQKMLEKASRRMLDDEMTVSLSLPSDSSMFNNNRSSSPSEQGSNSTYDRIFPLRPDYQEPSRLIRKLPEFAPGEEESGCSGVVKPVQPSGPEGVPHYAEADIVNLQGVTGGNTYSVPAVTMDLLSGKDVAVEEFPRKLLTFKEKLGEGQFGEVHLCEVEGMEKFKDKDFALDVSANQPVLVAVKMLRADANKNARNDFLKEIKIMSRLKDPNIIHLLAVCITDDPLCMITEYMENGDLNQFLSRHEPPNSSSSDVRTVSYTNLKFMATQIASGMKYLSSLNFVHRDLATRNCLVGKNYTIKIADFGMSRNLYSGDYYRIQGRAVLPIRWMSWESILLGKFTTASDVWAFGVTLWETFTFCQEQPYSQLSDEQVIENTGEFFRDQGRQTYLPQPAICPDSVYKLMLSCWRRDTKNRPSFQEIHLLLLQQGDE
The settings on record: at 0.1 µM.

The target of assay [13] is T2, Discoidin domain-containing receptor 2 (Homo sapiens). The settings on record: at 1 µM.
For assay [14], the target named is Epidermal growth factor receptor (Homo sapiens) (UniProt P00533). The settings on record: at 0.1 µM.
Assay [15] shares this target. Conditions: at 1 µM.
In assay [16] the test system is Epidermal growth factor receptor (Homo sapiens), P00533 [L858R]. The settings on record: at 0.1 µM.
Assay [17] shares this test system. The settings on record: at 1 µM.
For assay [18], the system named is Epidermal growth factor receptor (Homo sapiens), P00533 [L861Q]. Conditions: at 0.1 µM.
Assay [19] has the same test system. The settings on record: at 1 µM.
The test system of assay [20] is Epidermal growth factor receptor (Homo sapiens), P00533 [T790M]. The settings on record: at 0.1 µM.
Epidermal growth factor receptor (Homo sapiens), P00533 [T790M], sequence (P00533 whole entry T790M): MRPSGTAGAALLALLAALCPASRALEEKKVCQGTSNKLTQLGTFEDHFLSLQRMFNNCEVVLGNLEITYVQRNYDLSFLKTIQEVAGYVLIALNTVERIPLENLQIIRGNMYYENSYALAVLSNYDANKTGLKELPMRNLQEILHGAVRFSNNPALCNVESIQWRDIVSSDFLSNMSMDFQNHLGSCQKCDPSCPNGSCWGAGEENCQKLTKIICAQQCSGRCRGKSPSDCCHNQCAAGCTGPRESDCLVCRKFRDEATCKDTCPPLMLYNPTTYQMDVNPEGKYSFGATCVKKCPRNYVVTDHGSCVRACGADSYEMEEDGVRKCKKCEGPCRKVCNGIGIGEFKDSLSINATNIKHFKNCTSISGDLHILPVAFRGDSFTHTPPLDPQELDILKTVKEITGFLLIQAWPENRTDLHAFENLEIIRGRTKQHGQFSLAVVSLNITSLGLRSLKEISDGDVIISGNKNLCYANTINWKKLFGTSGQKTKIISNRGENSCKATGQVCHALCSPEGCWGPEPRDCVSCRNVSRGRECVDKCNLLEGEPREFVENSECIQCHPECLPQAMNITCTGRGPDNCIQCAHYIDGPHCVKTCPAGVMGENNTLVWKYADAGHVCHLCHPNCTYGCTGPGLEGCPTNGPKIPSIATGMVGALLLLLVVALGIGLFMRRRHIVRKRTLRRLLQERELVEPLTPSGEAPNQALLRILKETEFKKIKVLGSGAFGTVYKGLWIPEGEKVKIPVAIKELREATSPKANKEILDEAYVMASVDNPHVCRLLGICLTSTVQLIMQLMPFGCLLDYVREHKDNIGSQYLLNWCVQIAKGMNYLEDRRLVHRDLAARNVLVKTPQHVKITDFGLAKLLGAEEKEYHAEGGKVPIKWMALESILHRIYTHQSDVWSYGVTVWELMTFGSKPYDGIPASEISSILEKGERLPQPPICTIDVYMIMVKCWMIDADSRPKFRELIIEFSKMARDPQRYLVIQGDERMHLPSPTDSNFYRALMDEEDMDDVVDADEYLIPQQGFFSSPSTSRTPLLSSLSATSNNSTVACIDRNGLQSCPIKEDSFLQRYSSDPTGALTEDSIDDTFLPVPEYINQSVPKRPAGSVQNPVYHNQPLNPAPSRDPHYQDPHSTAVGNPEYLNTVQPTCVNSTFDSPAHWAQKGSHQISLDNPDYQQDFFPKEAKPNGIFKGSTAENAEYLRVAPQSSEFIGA

Epidermal growth factor receptor (Homo sapiens), P00533 [L861Q], sequence (P00533 whole entry L861Q): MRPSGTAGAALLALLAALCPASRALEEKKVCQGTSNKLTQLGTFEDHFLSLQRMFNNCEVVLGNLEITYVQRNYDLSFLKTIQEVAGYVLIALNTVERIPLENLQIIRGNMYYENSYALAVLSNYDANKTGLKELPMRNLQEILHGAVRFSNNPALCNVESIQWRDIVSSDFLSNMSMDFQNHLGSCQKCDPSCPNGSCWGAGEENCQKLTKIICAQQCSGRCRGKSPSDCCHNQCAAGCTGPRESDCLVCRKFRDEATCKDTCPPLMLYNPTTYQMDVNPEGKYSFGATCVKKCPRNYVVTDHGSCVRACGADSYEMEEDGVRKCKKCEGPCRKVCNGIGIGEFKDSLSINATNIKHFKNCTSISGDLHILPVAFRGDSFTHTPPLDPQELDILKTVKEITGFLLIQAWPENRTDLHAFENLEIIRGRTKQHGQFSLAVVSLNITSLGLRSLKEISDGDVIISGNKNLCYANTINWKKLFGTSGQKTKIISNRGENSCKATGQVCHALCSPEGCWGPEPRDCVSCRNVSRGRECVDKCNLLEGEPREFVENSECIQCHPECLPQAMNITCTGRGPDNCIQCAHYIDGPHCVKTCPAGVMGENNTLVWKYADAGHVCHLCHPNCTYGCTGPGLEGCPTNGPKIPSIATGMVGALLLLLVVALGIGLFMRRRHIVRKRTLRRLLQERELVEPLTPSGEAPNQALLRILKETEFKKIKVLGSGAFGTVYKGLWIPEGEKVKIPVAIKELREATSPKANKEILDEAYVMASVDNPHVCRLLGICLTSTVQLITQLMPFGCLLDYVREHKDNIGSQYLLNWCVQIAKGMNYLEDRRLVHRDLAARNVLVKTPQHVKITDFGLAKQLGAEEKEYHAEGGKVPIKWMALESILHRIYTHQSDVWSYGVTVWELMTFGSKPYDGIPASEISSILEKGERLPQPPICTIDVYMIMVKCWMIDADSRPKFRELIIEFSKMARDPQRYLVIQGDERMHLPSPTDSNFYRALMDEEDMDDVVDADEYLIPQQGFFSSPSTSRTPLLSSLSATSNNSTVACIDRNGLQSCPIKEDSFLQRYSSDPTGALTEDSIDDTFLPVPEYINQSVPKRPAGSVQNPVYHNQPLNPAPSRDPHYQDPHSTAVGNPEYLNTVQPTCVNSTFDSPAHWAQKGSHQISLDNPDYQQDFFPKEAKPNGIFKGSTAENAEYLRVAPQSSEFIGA
Epidermal growth factor receptor (Homo sapiens), sequence (P00533 whole entry): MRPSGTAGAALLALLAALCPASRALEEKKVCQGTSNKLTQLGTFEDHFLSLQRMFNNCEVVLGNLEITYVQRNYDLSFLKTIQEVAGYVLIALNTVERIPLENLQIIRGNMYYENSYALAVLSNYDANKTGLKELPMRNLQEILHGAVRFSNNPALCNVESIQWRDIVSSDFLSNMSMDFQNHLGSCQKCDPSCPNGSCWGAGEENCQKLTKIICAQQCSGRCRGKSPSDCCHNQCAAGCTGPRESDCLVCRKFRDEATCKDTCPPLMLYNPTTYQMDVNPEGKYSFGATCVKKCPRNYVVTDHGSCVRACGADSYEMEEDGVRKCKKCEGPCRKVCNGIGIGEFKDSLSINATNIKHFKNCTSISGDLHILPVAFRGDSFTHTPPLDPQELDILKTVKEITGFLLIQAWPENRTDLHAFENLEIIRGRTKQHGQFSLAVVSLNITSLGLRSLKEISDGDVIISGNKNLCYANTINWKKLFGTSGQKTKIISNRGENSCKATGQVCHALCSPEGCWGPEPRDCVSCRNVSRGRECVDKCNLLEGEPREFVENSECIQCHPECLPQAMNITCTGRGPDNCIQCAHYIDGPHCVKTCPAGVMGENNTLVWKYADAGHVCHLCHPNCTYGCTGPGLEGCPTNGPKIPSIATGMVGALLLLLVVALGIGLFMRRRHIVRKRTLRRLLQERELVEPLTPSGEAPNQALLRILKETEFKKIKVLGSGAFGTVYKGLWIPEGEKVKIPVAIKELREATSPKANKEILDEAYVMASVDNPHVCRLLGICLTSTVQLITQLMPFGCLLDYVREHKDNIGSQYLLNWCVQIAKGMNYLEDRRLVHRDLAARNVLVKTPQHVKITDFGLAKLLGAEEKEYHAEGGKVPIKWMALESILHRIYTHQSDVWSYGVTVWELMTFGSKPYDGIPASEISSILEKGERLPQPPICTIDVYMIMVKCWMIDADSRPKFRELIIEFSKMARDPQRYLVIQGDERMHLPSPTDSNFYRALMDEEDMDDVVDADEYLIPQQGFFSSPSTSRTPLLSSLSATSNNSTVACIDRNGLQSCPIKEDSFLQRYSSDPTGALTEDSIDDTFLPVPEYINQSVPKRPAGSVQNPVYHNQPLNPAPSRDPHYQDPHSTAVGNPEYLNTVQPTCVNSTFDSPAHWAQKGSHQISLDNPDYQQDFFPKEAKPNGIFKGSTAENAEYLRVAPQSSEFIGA
Tyrosine-protein kinase receptor UFO (Homo sapiens), sequence (P30530 whole entry): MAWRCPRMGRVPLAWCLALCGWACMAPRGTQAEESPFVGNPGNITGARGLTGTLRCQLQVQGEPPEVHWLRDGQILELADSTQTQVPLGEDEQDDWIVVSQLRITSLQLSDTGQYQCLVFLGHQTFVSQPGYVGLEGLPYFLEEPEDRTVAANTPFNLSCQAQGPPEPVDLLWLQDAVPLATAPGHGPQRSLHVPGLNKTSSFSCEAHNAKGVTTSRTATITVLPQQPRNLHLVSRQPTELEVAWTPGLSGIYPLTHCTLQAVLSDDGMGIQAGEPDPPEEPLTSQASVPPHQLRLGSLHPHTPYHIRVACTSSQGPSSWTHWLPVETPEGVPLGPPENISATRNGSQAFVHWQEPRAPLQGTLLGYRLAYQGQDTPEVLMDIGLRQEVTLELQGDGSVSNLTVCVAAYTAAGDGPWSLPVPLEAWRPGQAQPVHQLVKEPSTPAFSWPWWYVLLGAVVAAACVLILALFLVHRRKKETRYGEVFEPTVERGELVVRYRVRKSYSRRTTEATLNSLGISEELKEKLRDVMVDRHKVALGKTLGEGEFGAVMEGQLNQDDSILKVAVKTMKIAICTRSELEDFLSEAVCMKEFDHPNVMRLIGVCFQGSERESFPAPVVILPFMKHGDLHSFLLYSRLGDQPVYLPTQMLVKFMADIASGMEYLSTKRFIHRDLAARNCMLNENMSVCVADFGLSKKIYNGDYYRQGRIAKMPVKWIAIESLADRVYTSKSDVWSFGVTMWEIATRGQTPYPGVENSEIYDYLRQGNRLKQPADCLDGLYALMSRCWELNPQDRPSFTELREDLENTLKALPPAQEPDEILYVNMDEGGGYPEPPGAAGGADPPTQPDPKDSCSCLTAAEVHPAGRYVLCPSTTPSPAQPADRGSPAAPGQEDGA
Tyrosine-protein kinase Blk (Homo sapiens), sequence (P51451 2-505 limits assumed): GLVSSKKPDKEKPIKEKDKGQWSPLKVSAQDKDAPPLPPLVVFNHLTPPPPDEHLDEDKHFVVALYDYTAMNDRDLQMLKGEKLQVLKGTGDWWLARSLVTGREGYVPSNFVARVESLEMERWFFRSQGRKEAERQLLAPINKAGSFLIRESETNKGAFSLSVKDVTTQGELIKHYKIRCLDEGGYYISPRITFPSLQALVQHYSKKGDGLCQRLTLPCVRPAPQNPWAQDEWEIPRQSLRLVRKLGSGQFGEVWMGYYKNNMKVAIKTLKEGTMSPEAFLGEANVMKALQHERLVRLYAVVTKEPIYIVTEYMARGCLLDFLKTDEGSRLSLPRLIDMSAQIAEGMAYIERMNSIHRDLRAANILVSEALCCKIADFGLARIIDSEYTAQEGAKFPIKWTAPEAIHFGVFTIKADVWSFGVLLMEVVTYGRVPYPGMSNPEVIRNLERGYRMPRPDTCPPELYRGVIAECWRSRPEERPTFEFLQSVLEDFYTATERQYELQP

By inhibition is commonly meant the relative decrease from the control value, in per cent. Regarding `CCOc1ccc2c(-c3ccnc(Nc4cc(OC)cc(C(F)(F)F)c4)n3)cnn2n1`, the inhibition was -1.43% in assay [1]; 0.5% in assay [2]; 4.83% in [3]; -3.75% in assay [4]; 2.82% in [5]; 1.51% in [6]. In addition, the inhibition in assay [7] was 2.17%; in assay [8], -0.58%; in assay [9] it was -0.1%; in [10] it was -0.12%; in assay [11] it was 0.11%; in assay [12], -0.19%. Moreover, the inhibition in assay [13] turned out to be 1.4%; in assay [14] it was 2.81%; in [15], 5.28%; in [16], 2.28%; in assay [17] it was 3.23%; in [18], 1.52%. Also, the inhibition in assay [19] was 2.39%; in assay [20], 0.36%.
As to `NC(=O)c1ccc2c(-c3ccnc(NCCCO)n3)c(-c3ccc(F)cc3)nn2c1`, the inhibition turned out to be 0.42% in assay [1]; 2.21% in [2]; 6.11% in assay [3]; 1.45% in assay [4]; 9.25% in assay [5]; 6.4% in assay [6]. Also, the inhibition was found to be 17.1% in [7]; 0.41% in assay [8]; 0.35% in assay [9]; 6.17% in assay [10]; 7.7% in [11]; 4.1% in [12]. For the same compound, the inhibition in [13] came out at 22.4%; in [14], 1.88%; in [15] it was 17.3%; in assay [16] it was 10.1%; in assay [17] it was 50.6%; in assay [18], 4.58%. The results for the inhibition in assay [19] and in assay [20] were 16.6% and 2.86%, respectively.
In the case of `O=C(O[C@H]1CN[C@H](C#Cc2cc3ncnc(Nc4ccc5c(cnn5Cc5ccccc5)c4)c3s2)C1)N1CCOCC1`, the inhibition was 2.46% in [1]; -0.69% in assay [2]; 6.27% in assay [3]; -1.03% in [4]; 2.39% in assay [5]; 1.71% in assay [6]. Moreover, the inhibition is 2.7% in assay [7]; 2.14% in assay [8]; 1.05% in [9]; -1.39% in assay [10]; 4.15% in assay [11]; 0.56% in assay [12]. Further, the inhibition was 0.22% in [13]; 72.3% in assay [14]; 83.3% in assay [15]; 14.2% in assay [16]; 56.2% in assay [17]; 25.9% in [18]. Also, the figures for the inhibition in [19] and in [20] were 44.2% and 0.87%, respectively.
Turning to `CCS(=O)(=O)c1ccc(OC)c(Nc2ncc(-c3cccc(F)c3)o2)c1`, the inhibition in assay [1] is -5.62%; in [2], 21.3%; in assay [3] it was 73.8%; in [4], 1.13%; in [5], 33%; in assay [6], 9.28%. In addition, the inhibition in [7] is 29.8%; in assay [8] it was 3.65%; in assay [9] it was 28.6%; in assay [10], 7.64%; in assay [11], 17.9%; in assay [12] it was 5.27%. In addition, the inhibition amounted to 28.3% in [13]; 3.05% in assay [14]; 9.19% in assay [15]; 9.54% in [16]; 20.1% in assay [17]; 4.09% in assay [18]. The figures for the inhibition in assay [19] and in assay [20] were 8.2% and 3.64%, respectively.
As for `NS(=O)(=O)c1cccc(N/C=C2\C(=O)Nc3ccccc32)c1`, the inhibition was -2.91% in assay [1]; 2.39% in [2]; 8.59% in assay [3]; 2.23% in assay [4]; 5.84% in [5]; 3.79% in [6]. In addition, the inhibition in assay [7] is 5.69%; in assay [8] it was 0.73%; in assay [9], -0.4%; in assay [10], 3.86%; in assay [11], -0.23%; in assay [12], 4.35%. Further, the inhibition in assay [13] stood at 6%; in assay [14] it was 5.8%; in assay [15], 9.72%; in assay [16], 2.03%; in assay [17] it was 3.12%; in assay [18] it was 2.12%. Also, the inhibition was determined as 2.32% in assay [19] and 2.62% in assay [20].
For the compound `Cc1cc(O)cc(C)c1/C=C/c1cncc(C(N)=O)c1`, the inhibition in [1] was -0.54%; in [2], 3.77%; in assay [3], 23%; in [4], 5.58%; in assay [5] it was 37.5%; in [6], 22.2%. In addition, the inhibition is 72.8% in assay [7]; -0.17% in [8]; 2.64% in assay [9]; 4.27% in assay [10]; 25.5% in assay [11]; 2.69% in assay [12]. In addition, the inhibition in assay [13] was 9.65%; in assay [14], 6.97%; in assay [15] it was 11.2%; in [16] it was 3.98%; in [17], 18.9%; in [18] it was 3.84%. Moreover, the inhibition in [19] amounted to 5.76%; in assay [20], 1.27%.

The record behind these values is ChEMBL document CHEMBL1961873, “Compounds: GSK PKIS; Assays: Nanosyn kinase panel” (2012).
